Screening data (PubChem)
Only some compounds are listed: those with a hit (about 1.2% of all), similar ones and a draw of the others.
TRPV1 agonist: agonists of human vanilloid receptor 1 (TRPV1); Q8NER1; TRPV1-expressing cells, Fluo-8 calcium influx, agonist mode; activation, % at 8.33 µM; actives 0.19% (n = 320,000); AID 540275; in the data active means activation above about 80%; inconclusive means between about 30% and that limit; further: 0% is about no effect
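Cells expressing TRPV1 were dye-loaded with Fluo-8 and read kinetically: 10 s baseline, 3 min after compound (agonist portion), then 2 min after EC20 capsaicin (allosteric enhancer portion). Calcium-bound dye fluorescence at 480/520 nm.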
hERG WT inh: blocks the wildtype human KCNH2 potassium channel; activity change, % at 1.84 µM; actives 0.37% (n = 340,000); U2OS, BacMam KCNH2, thallium flux FluxOr; active compounds read low; AID 720551; Q12809;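 active means maximum activity change below -70%; inconclusive means maximum activity change between -70% and -50%; inactive means maximum activity change above -50%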; further: on the % scale 0 is the no-effect control and ±100 the full control effect
Target sequence (Q12809 whole entry, looked up): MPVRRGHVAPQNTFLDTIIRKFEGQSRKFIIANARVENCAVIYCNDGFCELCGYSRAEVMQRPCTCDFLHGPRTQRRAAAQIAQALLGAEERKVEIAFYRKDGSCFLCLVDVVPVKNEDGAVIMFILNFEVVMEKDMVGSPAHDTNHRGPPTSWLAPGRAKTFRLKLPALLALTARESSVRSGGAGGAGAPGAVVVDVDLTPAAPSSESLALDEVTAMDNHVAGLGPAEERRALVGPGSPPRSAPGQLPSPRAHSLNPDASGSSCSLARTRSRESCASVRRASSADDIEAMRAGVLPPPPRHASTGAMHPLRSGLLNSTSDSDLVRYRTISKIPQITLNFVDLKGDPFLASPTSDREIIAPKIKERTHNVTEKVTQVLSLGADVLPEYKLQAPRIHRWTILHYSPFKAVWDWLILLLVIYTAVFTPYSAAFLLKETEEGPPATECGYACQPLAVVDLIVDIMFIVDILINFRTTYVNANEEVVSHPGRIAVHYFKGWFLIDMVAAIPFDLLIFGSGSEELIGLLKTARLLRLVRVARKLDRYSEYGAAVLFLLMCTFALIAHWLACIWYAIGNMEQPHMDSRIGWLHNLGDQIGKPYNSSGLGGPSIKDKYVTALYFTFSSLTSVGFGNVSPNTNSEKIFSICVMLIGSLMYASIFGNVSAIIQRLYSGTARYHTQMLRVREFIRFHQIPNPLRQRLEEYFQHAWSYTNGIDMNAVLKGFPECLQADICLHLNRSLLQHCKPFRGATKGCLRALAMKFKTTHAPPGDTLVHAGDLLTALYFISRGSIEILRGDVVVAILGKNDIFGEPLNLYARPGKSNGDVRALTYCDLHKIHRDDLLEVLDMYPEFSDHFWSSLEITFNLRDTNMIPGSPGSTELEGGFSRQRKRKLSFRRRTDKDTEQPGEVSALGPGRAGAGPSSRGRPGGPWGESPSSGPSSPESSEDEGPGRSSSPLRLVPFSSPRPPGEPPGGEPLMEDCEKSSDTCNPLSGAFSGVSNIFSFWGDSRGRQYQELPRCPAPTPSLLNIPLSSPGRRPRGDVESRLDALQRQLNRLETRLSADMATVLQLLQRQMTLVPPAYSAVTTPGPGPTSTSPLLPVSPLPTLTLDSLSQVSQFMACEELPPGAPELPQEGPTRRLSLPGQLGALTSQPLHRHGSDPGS
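U2OS cells transduced with wild-type KCNH2 virus are loaded with FluxOr dye for 45 min, and thallium flux is measured in kinetic reads before and after stimulation buffer. Rate constants are normalized to DMSO controls.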
TRPV1 potentiator: potentiators of human vanilloid receptor 1 (TRPV1); AID 540277; Q8NER1; TRPV1-expressing cells, Fluo-8 calcium influx, capsaicin EC20 potentiation; actives 0.02% (n = 320,000); potentiation, % at 8.33 µM; in the data active means potentiation above about 80%; inconclusive means between about 30% and that limit; further: 0% is about no effect
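TRPV1-expressing cells were cultured overnight at 35.5C and loaded with Fluo-8 calcium dye for 40 to 90 min at room temperature. After a 10 s baseline, compound was added and calcium influx was read kinetically for 3 min (ex 480/em 520 nm).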
KCNH2 3.1 block: inhibitors of human KCNH2 3.1 potassium channel isoform | activity change, % (tested at about 1.8 µM) | actives 0.95% (n = 340,000) | U2OS KCNH2 3.1, thallium flux FluxOr; active compounds read low;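 active means maximum activity change below -70%; inconclusive means maximum activity change from -70% to -50%; inactive means maximum activity change above -50%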;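 further: thallium influx rate constant from kinetic fluorescence after stimulation buffer; on the % scale 0 is the no-effect control and ±100 the full control effect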
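Thallium flux via FluxOr fluorescence (Red40 quencher, 45 min loading) in U2OS cells virally expressing the KCNH2 3.1 isoform (1.77 x 10^8 /mL virus, overnight at 37 C). Rate constants from 2-min kinetic reads post-stimulation, normalised to positive and negative controls.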
The depositor's hits bear a star; ? = inconclusive; . = not tested or not shown.

SMILES	TRPV1 agonist	hERG WT inh	TRPV1 potentiator	KCNH2 3.1 block
O=C(O)c1cccc2c1C(=O)c1ccc(N3CCN(Cc4ccc5c(c4)OCO5)CC3)cc1S2(=O)=O	.	-1.1	.	-5.6
Cc1ccc(S(=O)(=O)N2CCOCC2)cc1NC(=O)COC(=O)CNC(=O)c1ccccc1	4.9	5.6	-3.7	-97.7*
CC(=O)c1ccc(NC(=O)CN2CCN(CC(=O)Nc3ccc(C(C)=O)cc3)CC2)cc1	-1.3	5.7	-15.1	-102.0*
O=S1(=O)CC2N=C(N(Cc3ccc(F)cc3Cl)c3ccccc3F)SC2C1 (stereo unspecified)	3.9	-90.4*	-6.5	-10.9
O=C(Nc1nnc(C2CCCCC2)s1)c1ccc(Br)s1	80.4*	12.1	-6.7	1.6
CCN1C[C@@H]2[C@@H]3C(=O)N(Cc4ccccc4)C(=O)[C@@H]3[C@](CC)(C(=O)OC)N2C1=NC1CCCCC1	.	8.0	.	6.6
CCc1ccc(NC(=O)[C@@H](NC(=O)[C@@H]2Cc3ccccc3CN2)C(C)CC)cc1 (stereo partly specified)	3.8	-18.2	-7.7	-15.8
CSc1ccc(CN2CCC(n3nccc3NC(=O)C3CCOC3)CC2)cc1 (stereo unspecified)	-1.0	41.0	6.6	-19.1
CC1=CC(=O)C2(C)C(C)=C(C)C12C (stereo unspecified)	.	-12.1	.	3.0
Cc1c(OC(C)C(=O)NCc2ccccn2)ccc2c3c(c(=O)oc12)CCC3 (stereo unspecified)	-1.9	-10.4	-1.5	7.1
COc1ccc(CCNC(=O)CCCOc2ccc(C)cc2)cc1OC	?	1.4	-43.2	10.2
CCC1CCC(N2CCN(c3ccc([N+](=O)[O-])cc3)CC2)CC1 (stereo unspecified)	-10.1	-123.5*	-1.5	-101.0*
COC(=O)c1ccc(C(=O)Nc2ccc3c(c2)C(=O)NC3=O)cc1	21.0	11.9	-17.0	-95.9*
COc1ccccc1OCCn1cc(C=O)c2ccccc21	10.4	-7.3	-13.2	-89.7*
OC(COc1ccc(-c2ccccc2)cc1)CN1CCCCC1 (stereo unspecified)	.	14.2	.	-73.2*
CCNC(=S)N(Cc1c(C)noc1C)c1ccccc1	-3.6	-7.6	24.7	6.9
Cn1cc(Br)c(NC(=O)/C=C/C(=O)O)n1	-1.6	-5.7	28.6	-122.2*
Cn1c(CN2CCCCC2)nc2cc([N+](=O)[O-])ccc21	-7.8	11.9	10.6	-185.4*
O=C(CSc1nnnn1C1CC1)Nc1cc(S(=O)(=O)N2CCCC2)ccc1Cl	.	0.8	.	4.2
O=C(NCCc1nc2ccccc2[nH]1)/C(=C/c1ccc2c(c1)OCO2)NC(=O)c1ccccc1Cl	23.8	?	-7.2	-76.8*
CCc1cc(SC#N)cc(C)c1N	3.6	12.2	-0.4	-73.6*
N/C(=N\OC(=O)c1ccc2c(c1)OCO2)c1cccc([N+](=O)[O-])c1	25.0	0.6	-10.9	26.9
c1ccc(CN2CCC(Nc3nc(-c4cccs4)nc4ccccc34)CC2)cc1	-3.6	.	4.5	-72.6*
COc1ccc(CNC(=O)CN2CCN(c3cccc(C)c3C)CC2)cc1	80.0*	2.7	-5.1	1.7
O=[N+]([O-])c1ccc(/C=N/Nc2nc(N3CCCCCC3)nc(N3CCCCCC3)n2)o1	-0.4	-7.1	18.0	-22.2
SMILES	TRPV1 agonist	hERG WT inh	TRPV1 potentiator	KCNH2 3.1 block
Nc1nonc1-n1nnc(C(=O)N/N=C/c2ccc(O)cc2)c1COc1ccc(F)cc1	?	3.7	7.0	-4.5
CN(C)CCC(=O)N1C/C(=C/c2ccccc2)C(=O)/C(=C\c2ccccc2)C1	.	47.1	.	-72.3*
COc1ccc(-n2nc(C(=O)NCCc3ccc(OC)c(OC)c3)c3c4ccccc4n(C)c3c2=O)cc1	-2.3	.	-3.5	.
Cc1ccc(S(=O)(=O)Nc2ccc3c(c2)nc(CCN2CCN(c4ccccn4)CC2)n3C)cc1	1.0	-41.0	22.2	-96.2*
COc1ccc(N(CC(=O)NC2CC3CCC2C3)S(=O)(=O)c2ccc(C)cc2)cc1Cl (stereo unspecified)	.	4.7	.	-4.6
CC(/C=N\NC(=O)CN1CCN(S(=O)(=O)c2ccc(C)cc2)CC1)=C\c1ccccc1	20.5	-7.6	0.4	-83.8*
COc1ccc(Nc2nc(N)nc(CN3CCOCC3)n2)cc1	-2.2	6.5	-15.6	-14.2
CC(Cc1ccc(Cl)cc1)N1CCC(n2nccc2NC(=O)C2CCCC2)CC1 (stereo unspecified)	0.4	-20.8	-6.1	-100.7*
O=C(NCCCc1ccccc1)c1ccc(F)cc1	87.6*	-5.7	-27.9	-2.4
O=S(=O)(c1ccc(Br)s1)N1CCN(c2ccnc3cc(Cl)ccc23)CC1	-5.5	-25.1	6.9	?
O=C(c1cc2ccccc2oc1=O)N(Cc1cccs1)C1CCS(=O)(=O)C1 (stereo unspecified)	1.7	-174.2*	-1.9	-162.8*
